TTR transcr act: TTR transcription activation, primary screen | AID 1117267 | 92,000 tested, 1.3% active | activation, % at 16.7 µM | SH-SY5Y TTR promoter Gaussia luciferase, luminescence; 100% = recombinant luciferase protein wells;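 active = activation above the mean of all tested compounds plus 3 SD, cut at about 9.5% in these data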;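 note: cells exposed to compounds for one day before reading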
HuH7 TTR inh: decreases TTR transcription in HuH7 cells in activator counter-screen | HuH7 TTR promoter-Gaussia luciferase reporter, luminescence | shares compounds with TTR transcr act | inhibition, % at 16.7 µM | 1,100 tested, 4% active;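 active = average inhibition above the solvent-only control wells' mean plus 3 SD, cut at about 15% in these data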;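 note: inhibitors lower well luminescence so higher value means more inhibition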
TTR act confirm: confirmation of human transthyretin transcription activators; shares compounds with TTR transcr act; SHSY5Y TTR promoter Gaussia luciferase, luminescence; 100% = purified Lucia enzyme wells, no cells; activation, % at 16.7 µM; 1,100 tested, under 10 active; AID 1117280;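 active = mean activation above a set limit taken from the earlier primary screen, cut at about 11% in these data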
Of the large screens only hits and unclear results are named; the others gave an inactive call (follow-up assays come after a bar, where shown). This excerpt belongs to a sample that is enriched for hits.

COC(=O)CN(c1ccc(C(C)C)cc1)S(=O)(=O)c1c(C)[nH]c(=O)[nH]c1=O	none
CCOC(=O)[C@]12CCCC=C1N(Cc1ccco1)C(=O)[C@H](CC(=O)NCCC(C)C)C2	none
COc1ccc([N+](=O)[O-])cc1NC(=O)CCS(=O)(=O)c1ccc(Br)cc1	none
Cc1ccc2c(c1)C1CS(=O)(=O)N(Cc3ccccc3)C(=O)N1C2 (centres undefined)	none
COC(=O)C(CC(C)C)NC(=O)/C=C/c1ccccc1Cl (centres undefined)	none
CCCn1c(=O)c(Cc2ccccc2)c(O)c2ccccc21	TTR transcr act 11 | HuH7 TTR inh inactive | TTR act confirm inactive
CCCn1c(=O)c(C(=O)NCc2ccccc2)c(O)c2ccccc21	none
O=C(Cc1ccccc1)NN1C(=O)C2C(C1=O)C1C=CC2C12CC2 (centres undefined)	none
CCOCCCNS(=O)(=O)c1ccc(OC)c(Cl)c1Cl	TTR transcr act 12 | HuH7 TTR inh inactive | TTR act confirm inactive
CC1(C(=O)O)CCCN1C(=O)c1ccccc1OC(F)(F)F (centres undefined)	none
O=C(CSc1nnc(C2CC2)n1CC1CCCO1)Nc1cccc(Cl)c1 (centres undefined)	none
Oc1ccc(Oc2ccccc2F)c2cccnc12	none
CC(C)(C)OC(=O)NCCc1ccccc1/C=C/S(=O)(=O)NCc1ccccc1	none
Oc1ccc(/C=N/n2c(COc3ccccc3)n[nH]c2=S)cc1O	none
COc1ccc(CNS(=O)(=O)CC2NCCc3ccccc32)cc1 (centres undefined)	none
Cc1ccc(/C=N/NC(=O)c2csc(C)c2)o1	TTR transcr act 23.0 | HuH7 TTR inh 16.4 | TTR act confirm inactive
CN1CCN(S(=O)(=O)c2cccc3nsnc23)CC1	none
O=C1CCCN2N=C(SCC(=O)Nc3ccc([N+](=O)[O-])cc3)SC2=N1	TTR transcr act 32.1 | HuH7 TTR inh inactive | TTR act confirm inactive
O=C(Nc1ccc(F)cc1)OC[C@@H]1CSCCS(=O)(=O)N1	none
CCCC[C@@H]1C(=O)N2N=Cc3cc4ccccc4cc3[C@H]2N2N=Cc3cc4ccccc4cc3[C@@H]12	none
CCCC1CCC2(CC1)CCC2OC(=O)Nc1cccc(C(F)(F)F)c1 (centres undefined)	none
O=C(Cn1cnc2c(nnn2Cc2ccc(F)cc2)c1=O)NCc1ccc(F)cc1	none
COc1ccccc1NC(=O)OC1CC2CC1[C@H]1CCCCN1[C@H]2Cc1ccccc1 (some centres undefined)	none
CN(C)Cc1n[nH]c(=O)c2ccccc12	TTR transcr act 26.2 | HuH7 TTR inh inactive | TTR act confirm inactive
Cc1ccccc1Nc1nc(-c2ccccc2)c(C(=O)Nc2cccnc2)s1	TTR transcr act 13.5 | HuH7 TTR inh inactive | TTR act confirm inactive
CC(=O)c1c(C(C)=O)c(C)n(-c2cccc3cccnc23)c1C	none
CCOC(=O)C1CCCN(Cc2cc(Br)c(OC)cc2OC)C1 (centres undefined)	none
C[C@H]1[C@H](c2ccccc2)Oc2cccc(NCCc3ccccc3)c2S(=O)(=O)N1Cc1cccc(Cl)c1	none
Clc1ccccc1-c1nc(-c2ccncc2)no1	none
COc1cccc(C(O)c2cnc(C(C)C)n2C)c1 (centres undefined)	none
C[C@H]1CN([C@@H](C)CO)C(=O)CCCn2cc(nn2)CO[C@@H]1CN(C)S(=O)(=O)c1ccc(Cl)cc1	none
COc1ccc([C@H]2N[C@]3(CCCN(Cc4cccn4C)C3=O)[C@H]3C(=O)N(C)C(=O)[C@@H]23)cc1	none
COc1cccc(C(=O)COc2ccccc2N2C(=O)C3C4C=CC(C4)C3C2=O)c1 (centres undefined)	none
CCCCN(C(=S)SC)C1CCS(=O)(=O)C1 (centres undefined)	none
CCOc1ccccc1NC(=O)CCCCCN1C(=O)[C@@H]2Cc3ccccc3CN2C1=O	none
O=C(O)CSCC(=O)N1CCCCC1	none
C[C@H]1C2CC(OC(=O)Nc3ccc4c(c3)OCO4)C(C2)[C@H]2CCCCN21 (some centres undefined)	none
COCCN(C(=O)COC(=O)CCCOc1ccc(OC)cc1)c1c(N)n(Cc2ccccc2)c(=O)[nH]c1=O	none
C[C@H]1[C@H](c2ccccc2)Oc2cccc(NCCc3ccccc3)c2S(=O)(=O)N1Cc1cccc(F)c1	none
CN(CCOC(=O)c1cc2ccccc2o1)C1CN(Cc2cn(Cc3ccccc3Cl)nn2)S(=O)(=O)C1 (centres undefined)	none
C[C@H](NC(=O)[C@H]1N2C(=O)c3ccccc3C2SC1(C)C)C(=O)N1CCCCC1 (some centres undefined)	none
O=C(NCCc1ccccc1)OCc1cn(Cc2ccc(Cl)cc2)nn1	none
O=Cc1c(NC2CCCCC2)c2ccccc2[nH]c1=O	none
CC1=CC(=O)N(c2cccc3c(N4C(=O)C=C(C)C4=O)cccc23)C1=O	none
O=c1[nH]c2cc3c(cc2cc1C(c1nnnn1Cc1ccccc1)N1CCCc2ccccc21)OCO3 (centres undefined)	none
O=C(NCCc1c[nH]c2ccccc12)OCc1cn(-c2ccc(Cl)cc2)nn1	none
C/C(CC(=O)Nc1ccc2c(c1)OCCO2)=N\NC(=O)COc1ccc(C)cc1Br	none
Cc1ccc(Cn2c(=O)n(Cc3ccc(C(=O)NCC4COC4)cc3)c(=O)c3ccccc32)cc1	none
CCc1ccc(C(=O)NC(CCSC)C(=O)OC)cc1 (centres undefined)	none
CN(C)[C@@H]1CCN(c2ccc3c(c2)OCCCN(C2CC2)S3(=O)=O)C1	none
NCCNc1ccc2nnnn2n1	TTR transcr act 19 | HuH7 TTR inh inactive | TTR act confirm inactive
CCN=C1SC(C(=O)Nc2ccc(Cl)c(Cl)c2)CC(=O)N1CC (centres undefined)	TTR transcr act 20 | HuH7 TTR inh inactive | TTR act confirm inactive
O=C(NC(=S)N1CCN(c2ccc(F)cc2)CC1)C12CC3CC(CC(C3)C1)C2	TTR transcr act 18 | HuH7 TTR inh inactive | TTR act confirm inactive
Cn1c(=O)c(-c2ccccc2)c(O)c2ccccc21	none
CC(c1ccccc1)N1CC[C@H]2C=CC[C@@H](C(=O)Nc3ccc(F)c(F)c3)[C@H]2C1=O (some centres undefined)	none
Cc1cc(N2CCN(C)CC2)nc2ccc(NC(=S)N3CCCCCC3)cc12	TTR transcr act 9.7 | HuH7 TTR inh inactive | TTR act confirm inactive
O=C(COC(=O)Cc1ccccc1)NCc1ccc2c(c1)OCO2	none
O=C1[C@H]2[C@@H](/C=C/c3ccccc3)N3C(=O)CN(CCO)C(=O)[C@@]3(Cc3ccccc3)[C@H]2C(=O)N1c1ccccc1	none
C=CCN(C)C(C#Cc1ccccc1)c1ccccc1C(F)(F)F (centres undefined)	none
Cc1cc(=O)oc2cc(OCCSCCN3CCCCC3)ccc12	TTR transcr act 20.8 | HuH7 TTR inh inactive | TTR act confirm inactive
CC(O)C(=O)N/N=C/c1cccc2ccccc12 (centres undefined)	none
CCCC1CCC2(CCCN2CCOC(=O)Nc2ccccc2)CC1 (centres undefined)	none
N[C@H](C(=O)Nc1ccc(Cl)cc1C(=O)c1ccc[nH]1)c1ccccc1	none

From PubChem BioAssay
